For orientation: AC50 means the midpoint of the concentration-response curve, whichever way the signal moves.

These results are taken from PubChem BioAssay (EPA / NIEHS).

Activity calls are given as the source filed them. The calls were made as follows: active = hit-call score of the fitted dose curve at least 0.9, where 1 is the maximum; inactive = score below 0.9.

Test [1] is described as follows: ATG_CRE_CIS: Attagene CIS-FACTORIAL HepG2 Assay for human cAMP Responsive Element (CRE) binding protein 3 (AID 2282926). The following applies: HepG2 CRE cis-reporter, Attagene multiplexed mRNA; actives raise or lower the signal. An outline of the steps: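 Endogenous transcription factor activity read via CRE-regulated reporter transcripts in transfected HepG2 cells. After 24 h exposure, RNA was reverse-transcribed, amplified, fluorescently labelled and sized by capillary electrophoresis; gain or loss fitted against DMSO.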

The target of test [2] is CCAAT/enhancer-binding protein beta (Homo sapiens) (UniProt P17676). Briefly: ATG_C_EBP_CIS: Attagene CIS-FACTORIAL HepG2 Assay for human CCAAT/Enhancer Binding Protein (C/EBP) beta (AID 2282927). The following applies: HepG2 Attagene cis-factorial transcription factor reporter; actives raise or lower the signal. An outline of the steps: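 Endogenous transcription factor activity in human liver HepG2 cells is inferred from induction of a CEBPB-linked reporter mRNA. Exposure lasts 24 h; activity is fitted in both directions relative to DMSO.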
Sequence of CCAAT/enhancer-binding protein beta (Homo sapiens) (P17676 whole entry, looked up): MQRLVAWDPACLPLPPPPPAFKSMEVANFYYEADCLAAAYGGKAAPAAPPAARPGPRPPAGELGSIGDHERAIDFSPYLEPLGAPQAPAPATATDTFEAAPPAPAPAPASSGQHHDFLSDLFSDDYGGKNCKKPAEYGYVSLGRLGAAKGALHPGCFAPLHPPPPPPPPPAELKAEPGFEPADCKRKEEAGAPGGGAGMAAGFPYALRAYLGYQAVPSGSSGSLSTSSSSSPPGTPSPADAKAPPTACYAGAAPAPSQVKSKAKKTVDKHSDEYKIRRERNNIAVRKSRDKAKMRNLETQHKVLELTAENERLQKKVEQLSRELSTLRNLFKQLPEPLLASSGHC

The nature of test [3]: ATG_CMV_CIS: Attagene CIS-FACTORIAL HepG2 Assay for human CMV (Internal Marker) (AID 2282928).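 Also: endpoint acts as a background internal control marker rather than a target.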 As to conditions: HepG2 CMV promoter reporter, transcription factor profiling; actives raise or lower the signal. The procedure, abridged: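 Readout: fluorescent reporter cDNA fragments separated by capillary electrophoresis after RT-PCR and HpaI cut. Cells: HepG2 carrying transfected cis-promoter reporter constructs, dosed 24 h. Endpoint serves as background internal-marker control, fit bidirectionally versus DMSO.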

Test [4] is described as follows: ATG_AP_1_CIS: Attagene CIS-FACTORIAL HepG2 Assay for human Activator Protein 1 (AP-1) (AID 2282931). As to conditions: HepG2 Attagene cis-factorial AP-1 reporter mRNA; actives raise or lower the signal. An outline of the steps:
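Reporter transcripts were measured 24 h after dosing by RT-PCR and capillary electrophoresis of fluorescent fragments. Cells: HepG2 carrying transfected cis-regulated reporter constructs reading endogenous factor activity. Gain or loss fitted against DMSO.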

Test [5] in a line: ATG_AP_2_CIS: Attagene CIS-FACTORIAL HepG2 Assay for human Activator Protein 2 (AP-2) (AID 2282932). The following applies: HepG2 AP-2 cis-reporter, Attagene transcription factor profiling; actives raise or lower the signal. The procedure, abridged: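 Transiently transfected HepG2 cells are exposed to chemical for 24 h. Reporter transcripts are then measured as fluorescence following RT-PCR and capillary separation, and gain- or loss-of-signal is fitted relative to DMSO.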

The nature of test [6]: ATG_BRE_CIS: Attagene CIS-FACTORIAL HepG2 Assay for human Bone Morphogenetic Protein (BMP) Response Element (BRE) (AID 2282933). As to conditions: HepG2 BMP response element reporter, Attagene transcription factor profiling; actives raise or lower the signal. An outline of the steps:
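Endogenous transcription factor activity read in transiently transfected HepG2 cells after 24 h chemical exposure. Bidirectional curve fitting against DMSO; readout is reporter transcript level by RT-PCR with capillary electrophoresis of labelled products.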

Test [7] has as its target Transcription factor E2F1 (Homo sapiens) (UniProt Q01094). As to the kind of experiment: ATG_E2F_CIS: Attagene CIS-FACTORIAL HepG2 Assay for human E2F Transcription Factor 1 (AID 2282935). As to conditions: HepG2 Attagene cis-reporter, E2F reporter RNA transcripts; actives raise or lower the signal. The procedure, abridged: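 Fluorescent RT-PCR products, digested with HpaI for 2 h at 37 C, are separated by capillary electrophoresis. Source RNA comes from transfected HepG2 cultures treated for 24 h.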

Test [8] in a line: ATG_E_Box_CIS: Attagene CIS-FACTORIAL HepG2 Assay for human Enhancer Box (E-box) (AID 2282936). As to conditions: HepG2 E-box cis-reporter transcription, actives raise or lower the signal. An outline of the steps:
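Fluorescent reporter fragments separated by capillary electrophoresis gave the signal; mRNA came from HepG2 cells transfected with cis-element reporters and treated 24 h. Curves fitted bidirectionally relative to DMSO controls.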

Test [9] in a line: ATG_M_61_CIS: Attagene CIS-FACTORIAL HepG2 Assay for M61 Transcription Factor (Internal Marker) (AID 2282937). As to conditions: HepG2 Attagene CIS-FACTORIAL M61 internal marker reporter; actives raise or lower the signal. The procedure, abridged: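 Readout: fluorescent reporter mRNA fragments resolved by capillary electrophoresis after RT-PCR. Transiently transfected human HepG2 cells carried MRTU constructs reporting endogenous TF activity; 24 h chemical exposure; gain or loss of signal fitted relative to DMSO.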

Test [10] is described as follows: ATG_EGR_CIS: Attagene CIS-FACTORIAL HepG2 Assay for human Early Growth Response 1 (EGR1) (AID 2282938). The following applies: HepG2 Attagene CIS-FACTORIAL EGR reporter mRNA; actives raise or lower the signal. The procedure, abridged: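 Read-out: fluorescent reporter-mRNA fragments resolved by capillary electrophoresis after RT-PCR, 24 h post-dose in transiently transfected HepG2. Endogenous transcription-factor activity reported via cis-element-regulated reporter units; gain or loss fitted relative to DMSO.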

Test [11] can be described thus: ATG_M_19_CIS: Attagene CIS-FACTORIAL HepG2 Assay for M19 Transcription Factor (Internal Marker) (AID 2282939). As to conditions: HepG2 Attagene CIS-FACTORIAL M19 internal marker reporter; actives raise or lower the signal. The procedure, abridged:
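Internal marker readout, fitted in both directions against DMSO, from HepG2 cells carrying transfected cis-element reporter constructs; RT-PCR and capillary electrophoresis of reporter mRNA after 24 h exposure.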

Test [12] can be described thus: ATG_GATA_CIS: Attagene CIS-FACTORIAL HepG2 Assay for human GATA Binding Protein (AID 2282944). The following applies: HepG2 GATA cis-element reporter, Attagene multiplex mRNA; actives raise or lower the signal. An outline of the steps: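 Reporter transcripts from a GATA cis-regulated unit, among multiplexed reporters in transfected HepG2 cells, were measured by RT-PCR with capillary electrophoresis after 24 h dosing. Induction or loss scored relative to DMSO.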

A short description of test [13]: ATG_GLI_CIS: Attagene CIS-FACTORIAL HepG2 Assay for human Zinc Finger Protein GLI1 (AID 2282945). The following applies: HepG2, Attagene cis-factorial reporter mRNA, GLI element; actives raise or lower the signal. The procedure, abridged:
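Bidirectional curve fits relative to DMSO, using reporter mRNA levels from RT-PCR plus capillary electrophoresis. Cells were HepG2 transiently carrying cis-regulated reporter constructs, harvested 24 h after dosing.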

A short description of test [14]: ATG_ISRE_CIS: Attagene CIS-FACTORIAL HepG2 Assay for human Interferon Regulatory Factor 1 (IRF1) binding to an Interferon-Stimulated Response Element (ISRE) (AID 2282948). The following applies: HepG2 ISRE cis-reporter (Attagene), mRNA transcription readout; actives raise or lower the signal. The procedure, abridged:
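Read-out: fluorescent RT-PCR products resolved by capillary electrophoresis, reporting endogenous transcription factor activity via ISRE-driven reporter mRNA in transfected HepG2 cells dosed for 24 h; gain or loss fitted relative to DMSO.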

The nature of test [15]: ATG_M_32_CIS: Attagene CIS-FACTORIAL HepG2 Assay for M32 Transcription Factor (Internal Marker) (AID 2282949).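 Also: background control marker of the multiplexed CIS panel rather than a real target.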 The following applies: HepG2 Attagene cis-factorial M32 reporter, mRNA; actives raise or lower the signal. The procedure, abridged: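 Transient MRTU transfection of HepG2; 24 h compound treatment; TriZol RNA, oligo(dT) RT, reporter PCR, 6-FAM primer extension, HpaI cut, CE. Gain/loss of signal vs DMSO.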

The nature of test [16]: ATG_MRE_CIS: Attagene CIS-FACTORIAL HepG2 Assay for human Metal Responsive Element (MRE) (AID 2282954). The following applies: HepG2 MRE cis-reporter transcription, Attagene multiplex; actives raise or lower the signal. An outline of the steps: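 Multiplexed cis-reporter assay in human HepG2 liver cells, 24 h incubation with test chemical. Reporter transcripts measured by RT-PCR and capillary electrophoresis; values from bidirectional curve fitting versus DMSO.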

Test [17] has as its target Paired box protein Pax-6 (Homo sapiens) (UniProt P26367). As to the kind of experiment: ATG_Pax6_CIS: Attagene CIS-FACTORIAL HepG2 Assay for human Paired Box 6 (PAX6) (AID 2282956). As to conditions: HepG2 CIS-FACTORIAL PAX6 reporter transcription, RNA readout; actives raise or lower the signal. An outline of the steps:
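Readout: reporter transcript fluorescence after RT-PCR and capillary electrophoresis. Cells: HepG2, transiently transfected with cis-regulated MRTUs. Exposure 24 h. Gain or loss of signal fitted bidirectionally relative to DMSO.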

The nature of test [18]: ATG_PXRE_CIS: Attagene CIS-FACTORIAL HepG2 Assay for human Pregnane X Receptor Element (PXRE) (AID 2282957). As to conditions: HepG2 Attagene CIS-FACTORIAL PXRE reporter, mRNA; actives raise or lower the signal. An outline of the steps: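 Reporter transcripts under endogenous PXR-responsive cis-regulation quantified from total RNA of transfected HepG2 cells 24 h post-dosing, via RT-PCR with fluorescent primer extension and capillary electrophoresis. Gain or loss of signal fitted against DMSO baseline.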

In test [19] the target is Transcription factor Sp1 (Homo sapiens) (UniProt P08047). As to the kind of experiment: ATG_Sp1_CIS: Attagene CIS-FACTORIAL HepG2 Assay for human Specificity Protein 1 (Sp1) (AID 2282961). The following applies: HepG2 Sp1 cis-reporter transcription, actives raise or lower the signal. An outline of the steps:
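Read-out: fluorescence of 6-FAM-labeled, HpaI-digested RT-PCR products separated by capillary electrophoresis. HepG2 cells carried transfected cis-element reporter units and were exposed to chemicals for 24 h; gain or loss of signal fitted relative to DMSO.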

The target in test [20] is Signal transducer and activator of transcription 3 (Homo sapiens) (UniProt P40763). As to the kind of experiment: ATG_STAT3_CIS: Attagene CIS-FACTORIAL HepG2 Assay for human Signal Transducer and Activator of Transcription 3 (STAT3) (AID 2282963). As to conditions: HepG2, Attagene cis-factorial STAT3 reporter transcription; actives raise or lower the signal. The procedure, abridged: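 Cis-factorial format: endogenous transcription factors in HepG2 drive transfected reporter units. After 24 h treatment, reporter RNA was reverse-transcribed, amplified, FAM-labelled and HpaI-digested before CE analysis; activity scored in both directions against DMSO.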
Sequence of Signal transducer and activator of transcription 3 (Homo sapiens) (P40763 whole entry, looked up): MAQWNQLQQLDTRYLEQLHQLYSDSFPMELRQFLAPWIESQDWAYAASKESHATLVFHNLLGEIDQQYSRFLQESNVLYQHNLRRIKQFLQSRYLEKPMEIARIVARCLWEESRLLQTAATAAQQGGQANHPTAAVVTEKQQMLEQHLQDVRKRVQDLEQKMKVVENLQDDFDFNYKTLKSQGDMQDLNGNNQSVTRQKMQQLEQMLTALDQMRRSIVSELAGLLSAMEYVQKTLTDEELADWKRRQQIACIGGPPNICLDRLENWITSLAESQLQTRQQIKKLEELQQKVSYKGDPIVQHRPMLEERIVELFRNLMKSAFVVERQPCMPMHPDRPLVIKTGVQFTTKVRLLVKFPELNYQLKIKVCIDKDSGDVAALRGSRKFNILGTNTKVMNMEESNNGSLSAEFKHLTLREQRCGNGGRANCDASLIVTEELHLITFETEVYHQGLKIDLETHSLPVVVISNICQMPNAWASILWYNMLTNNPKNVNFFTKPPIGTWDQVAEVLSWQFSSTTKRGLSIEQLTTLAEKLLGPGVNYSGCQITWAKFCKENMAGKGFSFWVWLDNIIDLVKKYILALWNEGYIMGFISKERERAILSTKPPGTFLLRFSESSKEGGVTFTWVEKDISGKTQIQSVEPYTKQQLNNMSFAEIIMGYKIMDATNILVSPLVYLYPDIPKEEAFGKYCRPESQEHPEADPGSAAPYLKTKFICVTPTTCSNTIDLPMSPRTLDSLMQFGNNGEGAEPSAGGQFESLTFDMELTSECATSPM

Sequence of Transcription factor Sp1 (Homo sapiens) (P08047 whole entry, looked up): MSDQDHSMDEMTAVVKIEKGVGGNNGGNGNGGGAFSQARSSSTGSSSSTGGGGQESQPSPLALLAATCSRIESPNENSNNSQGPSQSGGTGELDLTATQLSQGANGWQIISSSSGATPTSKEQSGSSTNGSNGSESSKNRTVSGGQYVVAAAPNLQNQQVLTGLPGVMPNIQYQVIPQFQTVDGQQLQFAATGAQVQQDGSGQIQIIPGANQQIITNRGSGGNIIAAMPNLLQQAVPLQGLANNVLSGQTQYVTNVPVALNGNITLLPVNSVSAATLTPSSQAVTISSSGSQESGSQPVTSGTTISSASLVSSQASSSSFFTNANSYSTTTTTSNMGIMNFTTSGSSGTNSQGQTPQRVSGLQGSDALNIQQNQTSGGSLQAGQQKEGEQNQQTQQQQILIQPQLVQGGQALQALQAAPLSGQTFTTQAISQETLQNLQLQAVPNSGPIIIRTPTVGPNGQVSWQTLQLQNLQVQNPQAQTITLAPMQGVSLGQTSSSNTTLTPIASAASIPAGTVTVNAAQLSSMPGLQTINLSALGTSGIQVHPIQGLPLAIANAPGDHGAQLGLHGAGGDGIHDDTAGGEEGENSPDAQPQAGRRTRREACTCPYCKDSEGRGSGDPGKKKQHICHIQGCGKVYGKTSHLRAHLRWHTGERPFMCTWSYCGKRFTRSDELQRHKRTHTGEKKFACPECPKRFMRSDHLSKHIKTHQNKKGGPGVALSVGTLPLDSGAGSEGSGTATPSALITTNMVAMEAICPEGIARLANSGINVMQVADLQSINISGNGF
Sequence of Transcription factor E2F1 (Homo sapiens) (Q01094 whole entry, looked up): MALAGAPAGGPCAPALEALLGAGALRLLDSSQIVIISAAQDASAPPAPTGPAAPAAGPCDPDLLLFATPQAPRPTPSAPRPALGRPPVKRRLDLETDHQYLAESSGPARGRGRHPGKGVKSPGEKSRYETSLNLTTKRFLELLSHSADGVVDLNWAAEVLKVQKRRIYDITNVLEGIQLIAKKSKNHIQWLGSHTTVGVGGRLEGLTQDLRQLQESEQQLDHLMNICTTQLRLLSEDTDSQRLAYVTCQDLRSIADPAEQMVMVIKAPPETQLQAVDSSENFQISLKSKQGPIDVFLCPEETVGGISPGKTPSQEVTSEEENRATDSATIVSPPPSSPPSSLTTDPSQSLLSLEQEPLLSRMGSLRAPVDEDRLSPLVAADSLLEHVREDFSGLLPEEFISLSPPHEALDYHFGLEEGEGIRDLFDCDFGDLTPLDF
Sequence of Paired box protein Pax-6 (Homo sapiens) (P26367 whole entry, looked up): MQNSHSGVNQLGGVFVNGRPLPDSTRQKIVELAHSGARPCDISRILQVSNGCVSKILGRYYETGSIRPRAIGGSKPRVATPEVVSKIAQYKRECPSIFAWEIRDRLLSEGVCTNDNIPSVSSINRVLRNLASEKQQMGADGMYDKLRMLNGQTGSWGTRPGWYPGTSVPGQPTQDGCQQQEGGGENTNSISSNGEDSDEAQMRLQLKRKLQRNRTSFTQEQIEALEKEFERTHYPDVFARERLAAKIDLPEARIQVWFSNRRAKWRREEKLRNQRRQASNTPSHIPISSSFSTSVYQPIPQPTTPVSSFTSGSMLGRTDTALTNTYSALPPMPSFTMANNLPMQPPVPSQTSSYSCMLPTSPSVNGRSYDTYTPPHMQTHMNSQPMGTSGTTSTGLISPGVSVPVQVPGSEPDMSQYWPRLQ

On to `Cc1ccccc1S(N)(=O)=O`, for which the call in test [1], in [2], in test [3], in [4], in [5] and in [6] was inactive. Further, the result in test [7], in test [8], in test [9], in test [10], in test [11] and in [12] was inactive. The call in test [13], in test [14], in [15], in [16], in test [17] and in [18] was inactive. Besides, the outcome in [19] and in test [20] was inactive.
On to `C=C(C)C(=O)OCCCCCC`, for which the outcome in test [1], in test [2], in test [3], in test [4], in test [5] and in test [6] was inactive. The result in [7], in test [8], in test [9], in test [10], in [11] and in [12] was inactive. In addition, the outcome in [13], in [14], in test [15], in [16], in test [17] and in test [19] was inactive. Further, the result in test [20] was inactive. For the same compound, in test [18], the AC50 was 26.5 µM (active).
For `CCCCCCCCCCC1CO1` (stereo not given), the compound was classed as inactive in test [1], in test [2], in [3], in test [5], in test [6] and in [7]. Besides, the result in test [8], in test [9], in [10], in test [11], in test [12] and in test [14] was inactive. The call in test [15], in test [17] and in test [20] was inactive. For the same compound, the AC50 in [4] was 164 µM (active); in test [13], 159 µM (active); in [16], 152 µM (active); in test [18], 27 µM (active); in test [19] it was 154 µM (active).
